Compound activity deposited in PubChem by National Center for Advancing Translational Sciences (NCATS).
Shown are actives, neighbours in structure and some others; about 19% of the full set was active somewhere.
MCF10A rereplic: inducers of DNA re-replication in MCF 10A breast cells; MCF 10A DNA re-replication, Hoechst nuclear intensity, 48 h; Potency, µM (titrated, usually from 46.1 µM), most hits filed as activators; actives 2.9% (n = 350,000); AID 624296; also: nearly all actives have a fitted effect of over 50% in size
Chronic BCR inh: inhibitors of chronic active B-cell receptor signaling; ABC-DLBCL IkBa-CBG/CBR reporter, luminescence ratio, 4 h; Potency, µM (titrated, usually from 46.1 µM), actives largely listed as inhibitors; actives 0.05% (n = 340,000); AID 493014; active = well fitted inhibition curve with a large enough effect in the signal ratio, with a control signal flat, not every such curve was filed as active; inconclusive = small, poorly fitted or top-dose-only effect, or effect the other way, or a change in a side signal; the % refers to the signal ratio
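TMD8 ABC-DLBCL cells carrying doxycycline-inducible green luciferase fused to IkappaBalpha plus unfused red luciferase were exposed to compounds (up to 46 uM) for 4 hrs at 37C. Activity came from the overlap-corrected green/red luminescence ratio.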
IL1B secr inh: inflammasome signaling inhibition, IL-1 beta readout; actives 4.7% (n = 360,000); THP-1 LPS/ATP IL-1B secretion, AlphaLISA, 16 h; stronger effect = lower value; AID 743279; activity change, % at 57.5 µM; in the data active = activity change below about -50%; inconclusive = mostly about -30% to -49%
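Secreted IL-1B measured by AlphaLISA bead assay after 16 h compound exposure of THP-1 cells; compounds (final up to 57.5 uM) added 1 h before LPS (250 ng/mL) and ATP (1.25 mM) stimulation; lower signal means less secretion.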
DT40 TDP1 no CPT: qHTS for Inhibitors of human tyrosyl-DNA phosphodiesterase 1 (TDP1): qHTS in cells in absence of CPT. AID 686978, 2013. Potency, µM (titrated, usually from 46.2 µM), most hits filed as inhibitors. actives 15% (n = 420,000). DT40 Tdp1-/- hTDP1 cells, no CPT, ATP luminescence, 48 h; also: nearly all actives have a fitted effect of over 55% in size
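DT40 Tdp1-/-;hTDP1 cells, no CPT (DMSO vehicle only), 400 cells/well; compounds pin-transferred; ≥48 hr, 37 °C; CellTiter-Glo 30 min RT dark, luminescence read.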
TDP1 cell CPT: growth inhibition of DT40 Tdp1-/-;hTDP1 cells with camptothecin (screen for TDP1 inhibitors); Potency, µM (titrated, usually from 46.2 µM), most hits filed as inhibitors; chicken DT40 Tdp1-/-;hTDP1 cells + 20 nM CPT, ATP luminescence, 48 h; actives 12% (n = 420,000); AID 686979; also: nearly all actives have a fitted effect of over 55% in size
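Chicken DT40 Tdp1-/- cells stably complemented with human TDP1 were seeded at 400 cells/well in medium containing 20 nM camptothecin, exposed to pin-transferred compounds, and grown at 37 °C for at least 48 hr. Viability was read as ATP luminescence.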
SW480 rerep: DNA re-replication induction in SW480 cells. SW480 DNA re-replication, Hoechst DNA content imaging, 48 h. Potency, µM (doses to about 46.1 µM), hits mostly activators. actives 1.8% (n = 340,000); also: nearly all actives have a fitted effect of over 55% in size
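Treated cells incubate 48 hr (37 C, 5% CO2), are stained 40 min with Hoechst, and nuclear fluorescence is enumerated; a rise in nuclei with high DNA signal marks re-replication.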
A number is an active result; n = inactive; u = inconclusive; x = no result shown; [ ] = remark or other dose. Unless noted, calls follow the shape of the dose curve; as a rule, active = well fitted curve in the direction sought with a large enough effect; inconclusive = small, poorly fitted or top-dose-only effect, or another doubt; inactive = no such curve, though single readings can be large; an effect the other way counts as inactive or inconclusive.

SMILES	MCF10A rereplic	Chronic BCR inh	IL1B secr inh	DT40 TDP1 no CPT	TDP1 cell CPT	SW480 rerep
O=[N+]([O-])c1ccc(COc2cccc(CN3CCCCC3)c2)cc1	n	x	n	16µM	u	n
O=S(c1ccc2ccccc2c1)c1cnns1 (configuration not stated)	13µM	u	-111.0	2.59µM	1.03µM	u
COc1ccc(/C=C(/NC(=O)c2ccccc2)C(=O)N/N=C/c2cccs2)cc1OC	n	u	n	n	n	n
CC1=C(C(=O)N(C)C)CC(CC(=O)NCc2cccs2)C(=O)N1CCCN1CCCC1=O (configuration not stated)	x	x	n	n	n	x
Cc1ccn(CCC(=O)Nc2ccc3c(c2)OCO3)n1	n	n	n	n	n	n
Nn1c(SCC(=O)Nc2cccnc2Cl)nnc1-c1ccccc1	n	n	n	n	u	n
Oc1ccccc1CNc1cccc2cccnc12	n	u	n	u	u	n
COc1ccc(OCCNC(=S)Nc2cccc3ccccc23)cc1	n	n	n	23µM	n	u
CCc1ccc2oc(C(=O)N(Cc3ccc(N(C)C)cc3)Cc3ccco3)c(C)c2c1	x	x	x	16.4µM	0.731µM	x
CO/N=C/c1ccc(N2CCN(C(=O)c3ccc(F)cc3)CC2)c([N+](=O)[O-])c1	n	n	n	15µM	15µM	n
Cc1cc(C)c2sc(NC(=O)C3CC3)nc2c1	n	n	n	u	n	n
COc1ccc(C(=O)c2c(N)c(C(=O)Nc3cccc(OC)c3)c3ccccn23)cc1	x	x	x	n	u	x
CCc1nn(CC(=O)NCCCN2CCc3ccccc3C2)c(=O)c2cc3sccc3n12	n	n	n	u	23.1µM	u
CC1CC2(CCCC2)Nc2ccc(F)cc21 (configuration not stated)	n	n	n	n	n	n
COC(=O)c1c(N)n(-c2ccc(NC(C)=O)cc2)c2nc3ccccc3nc12	n	u	-52	21µM	23µM	n
COCCn1c(CN2CCN(C)CC2)nc2c1c(=O)n(C)c(=O)n2C	n	n	n	n	n	u
COc1cccc(/C=N/Nc2nc3ccccc3n3cnnc23)c1	n	u	n	u	n	n
Cc1oc2ccc(O)c(CN(C)Cc3ccccc3)c2c1C(=O)Nc1cccc(Cl)c1C	x	x	x	6.5µM	6.5µM	x
Cc1ccc(CNC(=O)c2cc3c(=O)n(C)c4ccccc4c3n2C)cc1	n	u	n	u	u	n
C#Cc1ccc(NC(=O)C2(C)CCN2C(=O)C/C=C/c2ccccc2)cc1 (configuration not stated)	x	x	n	9.2µM	16µM	x
Cc1ccc(CNC(=O)c2ccc(Cn3c(=O)c4ccccc4n(CC(=O)Nc4ccc(C)cc4)c3=O)cc2)cc1	x	x	x	n	n	x
COc1ccc(OC)c(S(=O)(=O)N2c3cc(F)ccc3CCC2C)c1 (configuration not stated)	u	x	n	u	7.31µM	n
CC1COC(Cn2c3ccccc3c3ccccc32)O1 (configuration not stated)	n	u	n	18µM	u	n
CCOc1ccc(N(CC(=O)Nc2ccccc2OC)S(C)(=O)=O)cc1	u	u	n	u	u	u
COc1ccc(/C=C2\C=Cc3ccccc32)cc1	x	x	x	n	n	x
CCN1C(=O)[C@H]2[C@@H](c3ccc(-c4ccc(Cl)c(Cl)c4)cc3)N3CCCC[C@@]3(C(=O)OC)[C@H]2C1=O	n	n	n	6.51µM	10.3µM	n
